Hits are enriched below; roughly 6.3% of the tested compounds scored in any of these assays.
Gal4-VP16 FLuc: counter-screen for ROR gamma inhibitors: Gal4-VP16 reporter; Potency, µM (top dose mostly 53.6 µM), for inactives: top-dose activity, negative = inhibition, usual class: inhibitors; 3.5% of 310,000 active; AID 2546; Drosophila S2 Gal4-VP16 UAS-luciferase, luminescence, 20 h;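 note: Gal4-VP16 expression switched on by copper sulfate through the metallothionein promoter; % is set by controls: 0 for no effect and ±100 for the full control effect; nearly all actives have a fitted effect of over 50% in size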
HepG2 tox: kills HepG2 cells in TGF-b inhibitor counter-screen | HepG2 CAGA-GFP viability, ATP luminescence, 18 h | Potency, µM (titrated, usually from 46.1 µM), for inactives: at the top dose activity change, negative = cytotoxicity, hits mostly cytotoxic | 0.76% of 410,000 active | AID 588856
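CellTiter-Glo luminescence gave cytotoxicity after 18 hours at 37 degrees C. The cells were HepG2 CAGA-GFP in 1% FBS DMEM, stimulated with 500 pg/mL TGF-beta after compound addition. %Activity was normalised to no-cell wells (complete cell-killing) and DMSO (no toxicity), and curves were fitted and classified.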
RORgamma inh: inhibitors of mouse ROR gamma transcriptional activity. 5.4% of 310,000 active. P51450. Drosophila S2 Gal4-RORgamma UAS-luciferase reporter, 20 h. Potency, µM (series often up to 53.6 µM), inactives show at the highest dose activity change, negative = inhibition, usual class: inhibitors; note: % is set by controls: 0 for no effect and ±100 for the full control effect; nearly all actives have a fitted effect of over 60% in size
Target sequence (P51450 whole entry, looked up, the tested form may be a part): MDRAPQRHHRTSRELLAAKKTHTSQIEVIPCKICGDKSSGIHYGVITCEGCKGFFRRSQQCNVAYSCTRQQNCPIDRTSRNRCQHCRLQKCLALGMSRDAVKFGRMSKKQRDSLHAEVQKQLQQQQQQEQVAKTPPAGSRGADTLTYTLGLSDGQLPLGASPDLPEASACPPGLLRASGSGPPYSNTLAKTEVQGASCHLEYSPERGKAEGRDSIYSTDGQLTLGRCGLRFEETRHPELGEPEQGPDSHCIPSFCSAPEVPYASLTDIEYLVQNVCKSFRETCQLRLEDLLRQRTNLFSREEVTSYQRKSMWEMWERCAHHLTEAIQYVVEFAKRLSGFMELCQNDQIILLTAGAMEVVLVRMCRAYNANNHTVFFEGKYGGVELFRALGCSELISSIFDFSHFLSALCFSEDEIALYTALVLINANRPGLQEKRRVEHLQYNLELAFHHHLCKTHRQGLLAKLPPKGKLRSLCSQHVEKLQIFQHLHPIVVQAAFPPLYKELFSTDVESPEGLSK
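Stably transfected Drosophila Schneider cells are the test system, with ROR gamma fused to Gal4 and luciferase under UAS control; luminescence is read after 20 hr of 700 uM copper sulfate induction at ambient temperature.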
ATXN2 expr inh: ATXN2 expression inhibition. HEK-293 ATXN2-luciferase reporter, luminescence, 24 h. Potency, µM (top dose mostly 57 µM), for the others: at the top dose activity change, negative = inhibition, most hits filed as inhibitors. 0.72% of 360,000 active. AID 1745845; note: % is set by controls: 0 for no effect and ±100 for the full control effect; nearly all actives have a fitted effect of over 55% in size
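qHTS (up to 57 uM final) was run with 24 h compound exposure of reporter cells at 37 °C. Each well was multiplexed: SteadyGlo luminescence measured ATXN2-luciferase expression after a fluorogenic Gly-Phe-AFC viability readout (25 uM final).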
TGFb SMAD3 inh: TGF-b pathway inhibition. HepG2 CAGA-GFP TGF-b/SMAD3 reporter, GFP fluorescence, 18 h; TGF-beta stimulated, 500 pg/mL final. Potency, µM (top dose mostly 46.1 µM), for the others: at the top dose activity, negative = inhibition, most hits filed as inhibitors. 1.2% of 410,000 active. AID 588855; note: % is set by controls: 0 for no effect and ±100 for the full control effect; nearly all actives have a fitted effect of over 65% in size
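HEPG2 CAGA-GFP reporter cells (1000/well, DMEM with 1% FBS) received compounds, then recombinant TGF-beta at 500 pg/mL final for 18 hours at 37 degrees C. Per-cell GFP summed per well was normalised to unstimulated and stimulated DMSO controls before curve fitting.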
S2 tox: cell viability loss in ATXN counter-screen. 0.49% of 400,000 active. Potency, µM (highest dose often 56.7 µM), hits mostly cytotoxic. S2 cells (HEK-293 line with an ATXN2-luciferase reporter) viability, CellTiter-Fluor protease fluorescence, 24 h. AID 651635; note: nearly all actives have a fitted effect of over 40% in size
* marks the source's active call; other numbers are inactive results; i = inactive; ? = inconclusive; . = not tested or not shown; ! = not active in a repeat; [ ] = dose if it differs, or a comment. Calls come from the whole dose curve; as a rule, active = well fitted curve in the direction sought with a large enough effect; inconclusive = small, poorly fitted or top-dose-only effect, or another doubt; inactive = no such curve, though single readings can be large; an effect the other way counts as inactive or inconclusive. Potency is the fitted concentration of half-maximal effect.

SMILES | Gal4-VP16 FLuc | HepG2 tox | RORgamma inh | ATXN2 expr inh | TGFb SMAD3 inh | S2 tox
Cc1ccc(SC/C(O)=C(\C#N)c2nc3ccccc3s2)cc1 | . | -23% | 1%[0.365 µM] | 16% | 25µM* | i
Cn1cccc1CNC(=S)Nc1ccccc1F | 1% | -4% | 13µM* | -15% | -5% | i
O[C@@H]1[C@@H]2c3cc4c(cc3CN3CCC(=C[C@@H]1O)[C@H]23)OCO4 | 2.5µM* | . | ? | . | . | .
Cn1c(CC(=O)Nc2ccccc2F)nnc1SCC(=O)Nc1ccccc1Br | 11% | 11µM* | -17% | -2% | -1% | i
O=C(Nc1ccc(N2CCOCC2)nc1N1CCOCC1)c1cccc(C(F)(F)F)c1 | 9% | 2% | 25% | -10% | 6% | i
CCOc1ccccc1NC(=O)C1CCCN1S(=O)(=O)c1ccc2nc(-c3ccccc3)[nH]c2c1 (configuration not stated) | . | -27% | . | . | 11µM* | .
C=CCNC(=S)NNC(=O)c1ccc(OCCC)cc1 | -20% | 2% | ? | 4% | 21% | i
CCOc1ccc(N(C(=O)CC(C)C)S(=O)(=O)c2ccc3c(c2)oc(=O)n3C)cc1 | . | -18% | . | -4% | -2% | ?
O=C(N/N=C1/CCSC1)c1cccc([N+](=O)[O-])c1 | 20µM* | -4% | ? | -8% | 7% | ?
O=C(CCS(=O)(=O)c1nc(-c2cccs2)cc(C(F)(F)F)n1)Nc1ccc(Br)cc1 | . | 10µM* | . | . | 5.6µM* | .
O=C(CCN1CCOCC1)c1ccc(Br)cc1 | 13µM* | -34% | ? | ? | ? | ?
Fc1ccc(C(CNC(=S)NC2CCCCC2)N2CCOCC2)cc1 (configuration not stated) | ? | -7% | 8.9µM* | -20% | -6% | i
Cc1cccc(-n2c(=O)c3c(c4cc(C)ccc4n3C)n(CC(=O)NCC3CCCO3)c2=O)c1 (configuration not stated) | . | -74% | . | 12% | -16% | i
CC(C)c1ccc(NC(=S)NN(c2ccccc2)c2ccccc2)cc1 | 5µM* | -11% | 3.2µM* | -4% | ? | i
CC(=O)Nc1ccc(C(=O)Nc2ccc3c(c2)OCO3)cc1 | -5% | -2% | ? | 30% | -9% | i
O=C(NC(=S)N1CCN(C/C=C/c2ccccc2)CC1)c1ccco1 | 4µM* | 21% | 1.1µM* | 0% | -14% | i
CN(C)c1ccc(C(=O)Oc2cc(O/N=[N+](\[O-])N(C)C)c([N+](=O)[O-])cc2[N+](=O)[O-])cc1 | . | 3% | . | . | ? | .
Cc1nn(-c2cccc(Cl)c2)c(Cl)c1/C=N/NC(=O)c1cccs1 | 13µM* | -30% | ? | -37% | 5% | ?
O=[N+]([O-])C(/C=C(\Cl)[N+](=O)[O-])=C(N1CCCCC1)N1CCCCC1 | 14µM* | -31% | ? | -6% | ? | i
CCCCc1cc(=O)oc2cc(C)cc(O)c12 | ? | -46% | ? | -35% | 0% | i
Cn1cc(S(=O)(=O)N2CCCCCC2)cc1C(=O)NCc1ccccc1Cl | . | 1% | . | -29% | 5µM* | i
CCOc1cc(/C=C2\SC(N)=NC2=O)ccc1O | 2% | -4% | 14% | -7% | -18% | i
Cn1c(-c2sccc2OCc2ccccc2)n[nH]c1=S | -8% | 2% | 29% | 3% | 5% | i
CCOc1ccc(C(=O)N/N=C/c2cc([N+](=O)[O-])cs2)cc1 | -17% | 37% | 5% | -24% | 26% | i
Cc1ccc(C(=O)NC(=S)Nc2ccc(S(=O)(=O)N(C)c3ccccc3)cc2)cc1 | ? | 3% | 7.1µM* | -17% | 3% | ?
SMILES | Gal4-VP16 FLuc | HepG2 tox | RORgamma inh | ATXN2 expr inh | TGFb SMAD3 inh | S2 tox
CCOC(=O)c1c(-c2ccc(Br)cc2)csc1NC(=O)c1ccc(F)cc1 | . | 5% | . | -5% | -1% | i
COc1ccc(/C(C)=N/NC(=S)Nc2cc(C)ccc2C)cc1 | 11µM* | -17% | 2.8µM* | -17% | ? | i
CC(=O)OC[C@@H]1CN(Cc2ccccc2)C[C@H](n2cnc3c(N(C)C(C)C)ncnc32)O1 | . | -15% | . | -10% | 1% | i
CCc1ccc(NC(=O)CSc2nc3n[nH]c(C)c3c(=N)n2-c2ccccc2C)cc1 | . | 16µM* | . | -28% | ? | ?
O=P(O)(O)OCC(O)CO (configuration not stated) | . | . | . | 1% | . | i
CC(C)(C)c1ccc(CC(=O)N2CCC2(C)C(=O)NS(=O)(=O)c2ccc(Cl)cc2)cc1 (configuration not stated) | . | -2% | . | -3% | 1% | i
COc1ccccc1NC(=O)c1sc2nc(C)c(C(=O)Nc3ccc(C)cc3C)c(-c3ccc(Br)cc3)c2c1N | . | -8% | . | -8% | 5% | i
Oc1cc(-c2cccs2)cc2c1OCCN(Cc1cn[nH]c1-c1ccc(Cl)cc1)C2 | . | . | . | . | . | i
CCc1ccc(NS(=O)(=O)c2ccc3[nH]cc(C(=O)NC4CCCC4)c(=O)c3c2)cc1 | . | -69% | . | ? | ? | ?
Fc1ccccc1CNC(=S)NC1CCCCC1 | 7.9µM* | -4% | 5µM* | 1% | -22% | i
CCOc1cc(N2CCOCC2)c(OCC)cc1NC(=O)Cc1ccccc1 | 14% | -11% | 0% | 7% | 2% | i
CC1C2(C)OCC(C#N)(C(=N)O2)C1(C#N)C#N (configuration not stated) | 9% | . | 10% | . | . | .
S=c1[nH]nc(-c2ccccn2)n1/N=C/c1cccs1 | 4% | -9% | -38% | 7% | 2% | i
CC1=C(C(=O)OCc2ccc(C)cc2)C(c2ccccc2F)CC(=O)N1 (configuration not stated) | . | -38% | . | -16% | 11µM* | i
O=C(O)C(c1ccccc1)C1(O)CCC1 (configuration not stated) | . | -11% | . | 3% | -6% | i
CNC(=S)N/N=C/c1cc(C)ccc1C | 5µM* | -9% | 2.2µM* | . | -17% | ?
CC(C)NC(=S)N/N=C1\CCCc2ccccc21 | 4µM* | -21% | 1.6µM* | -1% | -17% | i
O=C(NC1CCCCCC1)c1cc2ccccc2oc1=O | ? | -10% | 10µM* | 48% | 2% | i
COc1ccc(CN2[C@@H](CC(C)=O)c3ccc(/C=C/C(C)=O)cc3S2(=O)=O)cc1 | . | 11µM*! | . | ? | ? | ?

Screening data: PubChem BioAssay, National Center for Advancing Translational Sciences (NCATS)
